Shown are actives, neighbours in structure and some others; about 20% of the full set was active somewhere.
Pf growth 96h: Primary qHTS for delayed death inhibitors of the malarial parasite plastid, 96 hour incubation; P. falciparum luciferase reporter growth, 96 h; Potency, µM (series often up to 28.7 µM), without a hit: at the highest dose activity change, negative = inhibition, hits mostly inhibitors; 320,000 tested, 6.9% active; also: potency is read from the fitted curve at half-maximal effect; % is scaled to controls: 0 for no effect and ±100 for the full control effect
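Two parasite generations (96 h, 37 C, 5% CO2) of compound exposure in infected erythrocytes (0.05% parasitemia, 2% hematocrit). Luciferase-reporter P. falciparum; decreased luminescence indicates inhibited growth, aimed at apicoplast-acting delayed death.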
CHX counter: Cycloheximide Counterscreen for Small Molecule Inhibitors of Shiga Toxin | max response, % | cell reporter, cycloheximide protein synthesis inhibition counterscreen | 300,000 tested, 12% active; in the data active = max response mostly above about 13%, no sharp cut-off; inactive = mostly below about 14%; also: read at 38.3 µM for the half of the compounds with a filed dose; 0% is about no effect
HCMV antiviral: qHTS Assay for inhibitors of the human cytomegalovirus (HCMV) | HFF cells, HCMV-luciferase reporter, 72 h; stronger effect = lower value | activity change, negative = inhibition, % at 57.5 µM | 410,000 tested, 4.5% active | AID 1259415, 2018; in the data active = activity change below about -60%; inconclusive = no clear call, values can overlap the other calls; inactive = above about -39%; also: % is scaled to controls: 0 for no effect and ±100 for the full control effect
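Cell-based, HFFs, 1000 cells/well, 16 h 37C; cpds in DMSO + HCMV-luc, MOI 1 PFU/cell; 72 h 37C; OneGlo luminescence after 5 min RT; norm. to buffer vs Salinomycin 10uM.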
Shiga inhibitor: A qHTS for Small Molecule Inhibitors of Shiga Toxin; AID 2315, 2010; Vero cells, Shiga toxin protein synthesis inhibition reporter; inhibition, % at 38.7 µM; 290,000 tested, 9.2% active; in the data active = inhibition mostly above about 28%, no sharp cut-off; inactive = mostly below about 43%; also: 0% is about no effect
Pf growth 48h: Primary qHTS for delayed death inhibitors of the malarial parasite plastid, 48 hour incubation. P. falciparum luciferase growth in erythrocytes, 48 h. Potency, µM (series often up to 28.7 µM), for inactives: at the highest dose activity change, negative = inhibition, actives largely listed as inhibitors. 310,000 tested, 5.9% active; also: potency is read from the fitted curve at half-maximal effect; % is scaled to controls: 0 for no effect and ±100 for the full control effect
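Compounds are pin-transferred into medium, infected erythrocytes (2% hematocrit, 0.1% parasitemia final) are added, and plates sit one parasite generation at 37 C in 5% CO2. Detection reagent is then added and luminescence measured.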
The depositor's hits bear a star; i = inactive; ? = inconclusive; . = not tested or not shown. Unless noted, calls follow the shape of the dose curve; as a rule, active = well fitted inhibition curve with a large enough effect; inconclusive = small, poorly fitted or top-dose-only effect, or another doubt; inactive = no such curve, though single readings can be large or run the other way.

SMILES	Pf growth 96h	CHX counter	HCMV antiviral	Shiga inhibitor	Pf growth 48h
COC(=O)c1c(NC(=O)CN2CCC3(O)CCCCC3C2c2ccccc2OC)sc(C)c1C (stereo not drawn)	?	6	?	-1	5.2µM*
O=C(NCCCc1ccccc1)c1ccc(CS(=O)Cc2ccccc2Cl)o1 (stereo not drawn)	62%	-1	-36	-6	-22%
CCOC(=O)CN1C(=O)S/C(=C/c2cc(C)n(C)c2C)C1=O	.	.	78	.	.
Oc1ccc(C=Nc2ccccc2-c2nc3ccccc3[nH]2)cc1	?	70*	14	92*	54%
COc1ccc(OCc2nc3ccccc3[nH]2)cc1	.	30	62	152*	115%
CCOC(=O)c1cnc2c(OC)cccc2c1N1CCN(c2ccccn2)CC1	44%	-1	-69*	-8	13%
Cc1nc2oc3ccc(Cl)cc3c(=O)c2cc1C(=O)O	61%	-3	.	-3	52%
CCOC(=O)c1ccccc1NC(=O)COC(=O)CSc1ccccc1	80%	.	3	.	0%
CCOC(=O)N1CCN(C(=O)CCCn2nnnc2CN2CCC(C)CC2)CC1	46%	-1	12	10	-27%
COc1ccccc1CNCC(=O)Nc1ccc(N2CCOCC2)cc1	1%	0	-35	-11	-3%
COC(=O)c1ccc2nc(C)cc(Nc3ccc(O)cc3)c2c1	.	.	-2	.	.
Cc1cc(C)c(C2=NOC3C4CCC(C4)C23)c(C)c1 (stereo not drawn)	-24%	11	-63*	-8	-14%
COc1ccc(S(=O)(=O)N2CCCCCC2)cc1C(=O)NCc1cccs1	?	.	-8	.	15µM*
CCO/C(C)=N/n1c2nc3ccccc3nc2c2c(=O)n(Cc3ccccc3Cl)c(C)nc21	?	2	?	14	0.74µM*
CC(=O)N1Cc2cc(C(=O)NCC(F)(F)F)nc(-c3cccc(-c4cccnc4)c3)c2[C@@H]1CCO	.	.	-81*	.	.
CCOC(=O)c1c(-c2ccccc2)nc2ccccn12	38%	1	-63*	-6	0%
Cc1cc(/C=N/Nc2ccc([N+](=O)[O-])cn2)c(C)n1-c1ccccc1	.	27*	-11	78*	?
COCC(C)n1c(C)cc(C(=O)COC(=O)c2c(C)nn(-c3ccccc3)c2C)c1C (stereo not drawn)	?	-4	6	14	?
O=C(/C=C/c1cccs1)Nc1ccc(N2CCOCC2)c(S(=O)(=O)Nc2ccccc2Cl)c1	?	21*	-78*	61*	?
COC(=O)c1ccccc1NC(=O)Cn1cnc2cc(C)c(C)cc21	17%	-3	-28	-5	-11%
CC(=O)Nc1ccc(-c2csc(N/N=C\c3ccncc3)n2)cc1	?	11	-30	38	?
CCc1ccc(-n2c(C)nc3cc(C(=O)NCCc4ccccc4)ccc32)cc1	.	.	-15	.	.
Cc1occc1C(=O)N/N=C/c1sc(N2CCOCC2)nc1-c1ccccc1	?	2	-6	7	?
O=C(Nc1nc2ccccc2[nH]1)c1cc2ccccc2o1	-4%	35*	28	54*	-22%
O=c1oc2ccccc2cc1-c1csc(Nc2nc3c(F)cccc3s2)n1	?	5	-28	2	?
SMILES	Pf growth 96h	CHX counter	HCMV antiviral	Shiga inhibitor	Pf growth 48h
CCOC(=O)C1(CCc2ccccc2)CCN(C2Cc3ccccc3C2)CC1	-27%	27*	-4	76*	?
COCC(C)n1c(C)cc(C(=O)CSc2ncccn2)c1C (stereo not drawn)	210%	36*	71	72*	178%
Cc1ccc(C(=O)NC(=S)NCc2ccccc2)cc1	?	16*	26	45	86%
COc1cc2c(c(OC)c1)C(c1cc(OC)c(OC)c(OC)c1)CC(=O)N2 (stereo not drawn)	.	.	42	.	.
O=C(NCCc1ccc(Cl)cc1)c1ccc2nc(Cc3ccccc3)oc2c1	.	.	-9	.	.
O=C(CCl)Nc1ccccc1C(=O)Nc1ccc2c(c1)OCO2	-35%	57*	25	41*	119%
C[C@H](CO)N1C[C@H](C)[C@@H](CN(C)C(=O)c2ccc(N3CCN(C)CC3)cc2)OCc2cnnn2CCCC1=O	.	.	11	.	.
N/C(Cc1ccc(Cl)cc1)=N\OC(=O)c1ccccc1	10µM*	24*	33	57	.
CCC(=O)Nc1cccc(-n2nnnc2SCC(=O)c2ccc(C)c(C)c2)c1	10%	26*	-7	42*	9%
O=C(NCCCc1ccccc1)c1c(O)nc2sccn2c1=O	?	.	-64*	.	?
CCOc1ccc(CCNC(=O)c2ccc3c(c2)nc2n3CCOC2)cc1OCC	.	.	6	.	.
C=C(C)C1CCC(C)=C1COC(=O)Nc1ccccc1 (stereo not drawn)	-41%	18	-16	28	-19%
CC(C)(C)C(=O)O/N=C(\N)c1c(Cl)cccc1Cl	-17%	-2	5	4	25%
Cc1cccc(C(=O)n2nc(-c3cccnc3)nc2NCc2ccccc2)c1	.	.	2	.	.
O=C(NN=Cc1ccccc1Cl)c1cccc2ccccc12	.	.	10	.	.
CCOc1ccc(NC(=S)N(CCOC)C(C)c2cccnc2)cc1 (stereo not drawn)	51%	10	-26	8	8%
O=C(c1ccc(S(=O)(=O)N2CCOCC2)cc1)N1CCN(c2ccccn2)CC1	?	5	-9	7	-4%
Cc1nccn1CC(O)COc1ccc(Cl)cc1Cl (stereo not drawn)	?	-4	0	-2	5%
CCOc1ccc(CCNC(=O)C(CC)n2nc(C)c3c(C)n(-c4ccccc4)nc3c2=O)cc1 (stereo not drawn)	.	.	-32	.	.
CCSc1cnn(-c2ccccc2)c(=O)c1SCC	27%	1	-26	11	.
CC(C)=N/N=C(\N)SCc1ccccc1	51%	19*	4	60	0%
CC(C)c1ccc(/C=N/NC(=O)c2ccccn2)cc1	312%	32*	69	13	94%
COc1ccc(-c2cn3nc(N4CCC(C(=O)Nc5cc(Cl)ccc5OC)CC4)sc3n2)cc1	.	.	0	.	.
COC(=O)[C@@H]1[C@@H](CO)[C@@H]2Cn3c(cccc3=O)[C@H]1N2C(=O)Nc1cc(F)ccc1F	.	.	4	.	.
O=[N+]([O-])c1ccc(O)c(-c2ccnc3cc(-c4ccccc4)nn23)c1	.	.	-78*	.	.
CCOC(=O)c1ccc(NC(=O)CSc2c(C(C)C)cnc3c2c(=O)n(C)c(=O)n3C)cc1	.	.	19	.	.

Screens deposited in PubChem BioAssay by National Center for Advancing Translational Sciences (NCATS).
